A number with no mark means an inactive call. Results filed as inconclusive are left out. Where a call stands in place of a potency, no number is given. Active and inactive are the calls of the source. Unless noted, calls come from the whole dose curve.
Tests used:
[1] = Nuclear factor erythroid 2-related factor 2/antioxidant responsive element (Nrf2/ARE) small molecule agonists: qHTS cell viability counter screen in human keratinocytes (AID 1919968; active = well fitted curve in the direction sought with a large enough effect in the repeat runs; an effect the other way counts as inactive or inconclusive; note: nearly all actives have a fitted effect of over 55% in size)
Outline: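 Fluorescence read-out from CellTiter-Fluor after 1 h at 37 C. Wells held HaCaT-derived ARE-luciferase reporter cells (1,500/well) treated 23 h with DMSO-dissolved compounds. Run in the same wells as the luciferase agonist read.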

[2] = Nuclear factor erythroid 2-related factor 2/antioxidant responsive element (Nrf2/ARE) small molecule agonists: luciferase reporter gene qHTS assay in human keratinocytes (AID 1919969); note: nearly all actives have a fitted effect of over 35% in size
[3] = target: Gonadotropin-releasing hormone receptor (Homo sapiens) (UniProt P30968); experiment: Human gonadotropin-releasing hormone receptor (GnRHR) small molecule agonists, calcium flux assay in GnRHR-HEK293 cells (AID 1920063); note: nearly all actives have a fitted effect of over 35% in size
Gonadotropin-releasing hormone receptor (Homo sapiens), sequence (P30968 whole entry, looked up): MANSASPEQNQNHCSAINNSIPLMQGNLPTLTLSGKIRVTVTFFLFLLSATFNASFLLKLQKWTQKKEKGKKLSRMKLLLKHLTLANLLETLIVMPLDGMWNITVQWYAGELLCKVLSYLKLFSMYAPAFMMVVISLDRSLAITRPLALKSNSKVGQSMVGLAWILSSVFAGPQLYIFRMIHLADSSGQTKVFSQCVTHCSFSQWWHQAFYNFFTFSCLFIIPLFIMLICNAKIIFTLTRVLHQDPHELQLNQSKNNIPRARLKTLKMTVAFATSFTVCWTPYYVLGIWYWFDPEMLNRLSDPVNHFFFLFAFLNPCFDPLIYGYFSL
Outline: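 Calcium-dye fluorescence, Ex/Em=480/540, recorded every 1 sec over 3 min after compound addition to GnRHR-HEK293 cells. Cells had been seeded 18 hours earlier and dye-loaded for 1 hour at 37 C. Fifteen concentrations, triplicates.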

[4] = target: KiSS-1 receptor (Homo sapiens) (UniProt Q969F8); experiment: Human kisspeptin (KISS1R) small molecule agonists, calcium flux assay in KISS1R-HEK293 cells (AID 1920064; active = well fitted curve in the direction sought with a large enough effect in the repeat runs; an effect the other way counts as inactive or inconclusive)
KiSS-1 receptor (Homo sapiens), sequence (Q969F8 whole entry, looked up): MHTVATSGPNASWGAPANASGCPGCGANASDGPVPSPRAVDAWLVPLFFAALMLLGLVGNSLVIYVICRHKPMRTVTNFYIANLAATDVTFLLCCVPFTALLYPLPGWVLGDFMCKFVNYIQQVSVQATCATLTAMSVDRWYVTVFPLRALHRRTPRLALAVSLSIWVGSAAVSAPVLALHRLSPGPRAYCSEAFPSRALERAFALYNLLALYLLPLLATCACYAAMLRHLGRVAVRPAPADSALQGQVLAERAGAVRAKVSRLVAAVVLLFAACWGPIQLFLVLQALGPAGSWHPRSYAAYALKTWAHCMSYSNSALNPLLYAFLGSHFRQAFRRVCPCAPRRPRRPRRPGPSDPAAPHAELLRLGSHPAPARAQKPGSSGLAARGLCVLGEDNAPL
Outline: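 Calcium flux read-out: kinetic fluorescence at Ex/Em=480/540, 1 s intervals over 3 min, after pin-tool compound addition to dye-loaded KISS1R-HEK293 cells. Fifteen concentrations, triplicates.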

[5] = G protein-coupled receptor (GPCR) small molecule agonists, calcium flux assay: HEK293 wild type cell line counter screen (AID 1920065)
Outline: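 Agonist mode; 18 h seeding at 37 C, 1 h dye load at 37 C; compounds pinned from DMSO, ATP as positive control; kinetic fluorescence 480/540 nm, 3 min, 1 s reads; 15 concentrations, triplicate.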

[6] = p53 small molecule agonists, cell-based qHTS assay with human liver microsomes: qHTS cell viability counter screen (AID 1963579); note: nearly all actives have a fitted effect of over 45% in size
Outline: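 p53RE-bla cells, 4,000/well, dosed 5 hours after plating, with human liver microsomes (0.5 mg/mL final) plus NADPH (0.5 mg/mL final), 16 hours at 37 C. Viability read as CellTiter-Glo luminescence after 30 min at room temperature.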

[7] = p53 small molecule agonists, cell-based qHTS assay with rat liver microsomes: qHTS cell viability counter screen (AID 1963580); note: nearly all actives have a fitted effect of over 45% in size
Outline: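 Cytotoxicity counter screen: intracellular ATP read by CellTiter-Glo luminescence in the p53 reporter wells. HCT-116 p53RE-bla cells were treated for 16 h at 37 C alongside rat liver microsomes and NADPH, each 0.5 mg/mL final.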

[8] = p53 small molecule agonists, cell-based qHTS assay: qHTS cell viability counter screen (AID 1963581); note: nearly all actives have a fitted effect of over 45% in size
Outline: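 Cytotoxicity read-out: ATP-based luminescence (CellTiter-Glo, 30 min RT) measured in the same wells as the p53 reporter assay, HCT-116 p53RE-bla cells, 16 h compound exposure at 37 C.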

[9] = p53 small molecule agonists, cell-based qHTS assay (AID 1963582; active = well fitted activation curve with a large enough effect in the signal ratio in the repeat runs, not every such curve was filed as active; the % refers to the signal ratio)
Outline: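 Fluorescence intensity read-out of a beta-lactamase reporter under a p53 response element. Cells were exposed to DMSO-dissolved compounds for 16 h at 37 C, then developed with FRET substrate for 2 h at RT.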

[10] = target: 5-hydroxytryptamine receptor 2A (Homo sapiens) (UniProt P28223); experiment: 5-hydroxytryptamine receptor 2A (HTR2A) small molecule antagonists, cell-based qHTS assay (AID 1963586); note: nearly all actives have a fitted effect of over 45% in size
5-hydroxytryptamine receptor 2A (Homo sapiens), sequence (P28223 whole entry, looked up): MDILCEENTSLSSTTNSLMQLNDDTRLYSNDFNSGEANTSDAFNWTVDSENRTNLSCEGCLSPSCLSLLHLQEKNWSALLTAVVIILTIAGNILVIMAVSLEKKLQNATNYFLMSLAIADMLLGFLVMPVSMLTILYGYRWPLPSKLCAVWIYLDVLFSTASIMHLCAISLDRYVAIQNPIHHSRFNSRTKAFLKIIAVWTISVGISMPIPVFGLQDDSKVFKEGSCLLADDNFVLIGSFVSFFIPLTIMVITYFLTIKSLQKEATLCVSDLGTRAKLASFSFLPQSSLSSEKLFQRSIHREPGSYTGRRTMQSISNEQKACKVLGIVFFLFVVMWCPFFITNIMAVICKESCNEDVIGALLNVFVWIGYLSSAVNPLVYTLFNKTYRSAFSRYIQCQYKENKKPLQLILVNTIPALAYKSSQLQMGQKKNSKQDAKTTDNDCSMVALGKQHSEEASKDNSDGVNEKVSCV
Outline: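 CHO cells stably expressing human HTR2A were plated for 18 h at 37 C, then loaded with calcium dye for 1 h. Compounds were preincubated 5 min at room temperature before DOI (4 nM solution) was added. Kinetic fluorescence was read for 3 min.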

[11] = target: 5-hydroxytryptamine receptor 2A (Homo sapiens) (UniProt P28223); experiment: 5-hydroxytryptamine receptor 2A (HTR2A) small molecule agonists, cell-based qHTS assay (AID 1963587); note: nearly all actives have a fitted effect of over 30% in size
Outline: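 Kinetic calcium-flux fluorescence (2 min, 1 sec intervals) after compound addition in agonist mode. HTR2A-CHO cells were cultured 18 h, then dye-loaded 1 h at 37 C.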

[12] = target: Muscarinic acetylcholine receptor M1 (Homo sapiens) (UniProt P11229); experiment: Cholinergic receptor muscarinic 1 (CHRM1) small molecule antagonists, cell-based qHTS assay (AID 1963588); note: nearly all actives have a fitted effect of over 40% in size
Muscarinic acetylcholine receptor M1 (Homo sapiens), sequence (P11229 whole entry, looked up): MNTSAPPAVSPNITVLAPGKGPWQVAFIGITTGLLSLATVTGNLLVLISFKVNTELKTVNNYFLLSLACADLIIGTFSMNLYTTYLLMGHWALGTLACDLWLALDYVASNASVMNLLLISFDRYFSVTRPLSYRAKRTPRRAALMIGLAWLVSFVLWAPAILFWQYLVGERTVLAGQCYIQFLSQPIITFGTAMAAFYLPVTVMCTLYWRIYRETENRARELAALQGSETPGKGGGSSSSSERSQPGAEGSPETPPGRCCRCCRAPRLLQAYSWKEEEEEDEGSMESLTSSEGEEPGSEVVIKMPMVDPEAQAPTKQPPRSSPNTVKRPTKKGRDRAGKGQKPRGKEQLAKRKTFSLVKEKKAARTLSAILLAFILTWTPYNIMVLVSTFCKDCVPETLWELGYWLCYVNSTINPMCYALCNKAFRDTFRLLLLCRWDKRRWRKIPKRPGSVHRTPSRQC
Outline: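 Compounds were tested at 15 concentrations in three independent runs. Dye-loaded CHRM1-CHO cells were exposed 5 min at room temperature before stimulation by acetylcholine added at 50nM. Intracellular calcium was read kinetically on FDSS for 3 min.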

[13] = target: Muscarinic acetylcholine receptor M1 (Homo sapiens) (UniProt P11229); experiment: Cholinergic receptor muscarinic 1 (CHRM1) small molecule agonists, cell-based qHTS assay (AID 1963589); note: nearly all actives have a fitted effect of over 35% in size
Outline: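 Calcium flux read-out: kinetic fluorescence at 1 sec intervals after pin-tool compound addition to dye-loaded CHRM1-CHO cells (human M1). Agonist mode; 15 concentrations tested in triplicate independent runs.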

[14] = cAMP Responsive Elements (CRE) small molecule agonists, cell-based qHTS assay (AID 1963590)
Outline: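 Beta-lactamase reporter readout: LiveBLAzer B/G FRET substrate, 2 h at room temperature, added after 3 h compound treatment of CRE-bla HEK 293T cells at 37 C/5% CO2.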

[15] = cAMP Responsive Elements (CRE) small molecule antagonists, cell-based qHTS assay (AID 1963591; active = well fitted inhibition curve with a large enough effect in the signal ratio in the repeat runs, not every such curve was filed as active; the % refers to the signal ratio)
Outline: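 HEK293T CRE-bla; 18 h preincubation; compound pin-transfer; NKH477 0.25 uM final, 3 h, 37 C; LiveBLAzer FRET substrate 2 h RT.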

[16] = target: Beta-2 adrenergic receptor (Homo sapiens) (UniProt P07550); experiment: Adrenergic beta2 receptor (ADRB2) small molecule antagonists, cell-based qHTS assay (AID 1963592); note: series mostly up to about 92 µM; nearly all actives have a fitted effect of over 50% in size
Beta-2 adrenergic receptor (Homo sapiens), sequence (P07550 whole entry, looked up): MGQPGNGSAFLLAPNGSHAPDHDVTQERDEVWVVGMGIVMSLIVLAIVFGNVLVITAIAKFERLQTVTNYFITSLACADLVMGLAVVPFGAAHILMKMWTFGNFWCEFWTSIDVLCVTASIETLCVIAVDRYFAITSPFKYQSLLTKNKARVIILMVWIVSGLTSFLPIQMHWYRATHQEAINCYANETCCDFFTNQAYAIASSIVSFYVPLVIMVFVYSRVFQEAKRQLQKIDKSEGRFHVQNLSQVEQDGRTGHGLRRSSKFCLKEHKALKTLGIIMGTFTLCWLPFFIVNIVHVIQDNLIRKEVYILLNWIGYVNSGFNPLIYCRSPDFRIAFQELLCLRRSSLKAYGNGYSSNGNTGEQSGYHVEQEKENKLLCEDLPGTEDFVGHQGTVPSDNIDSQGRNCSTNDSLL
Outline: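 Assay format: CHO-ADRB2 cells, 18-20hr seeding at 37C/5% CO2, then compound plus 1nM isoproterenol agonist mix for 0.5hr RT. Homogeneous time-resolved fluorescence cAMP detection after 1hr, expressed as 665/615 nm ratio.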

[17] = target: D(2) dopamine receptor (Homo sapiens) (UniProt P14416); experiment: Dopamine D2 receptor (DRD2) small molecule agonists, cell-based qHTS assay (AID 1963594); note: nearly all actives have a fitted effect of over 35% in size; note: potency is the fitted concentration of half-maximal effect
D(2) dopamine receptor (Homo sapiens), sequence (P14416 whole entry, looked up): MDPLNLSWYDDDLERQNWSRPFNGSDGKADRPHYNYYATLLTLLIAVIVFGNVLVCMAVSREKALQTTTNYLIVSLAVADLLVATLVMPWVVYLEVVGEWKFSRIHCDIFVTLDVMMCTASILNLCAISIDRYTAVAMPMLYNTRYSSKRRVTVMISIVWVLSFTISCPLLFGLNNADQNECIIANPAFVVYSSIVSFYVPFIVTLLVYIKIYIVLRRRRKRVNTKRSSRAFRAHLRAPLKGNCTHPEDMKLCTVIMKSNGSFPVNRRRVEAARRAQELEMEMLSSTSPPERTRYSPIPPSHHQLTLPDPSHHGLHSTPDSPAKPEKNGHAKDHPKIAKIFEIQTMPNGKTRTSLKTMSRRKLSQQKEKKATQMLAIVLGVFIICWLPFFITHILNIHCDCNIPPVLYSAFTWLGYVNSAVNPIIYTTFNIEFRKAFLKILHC
Outline: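 cAMP accumulation in DRD2-HEK293 cells measured by HTRF after 1 h detection; compounds added 10 min before NKH477 (200nM […]) forskolin-analogue stimulation, 30 min at room temperature, with Ro20-1724 present at 0.1 mM final.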

[18] = target: D(2) dopamine receptor (Homo sapiens) (UniProt P14416); experiment: Dopamine D2 receptor (DRD2) small molecule antagonists, cell-based qHTS assay (AID 1963595; active = well fitted inhibition curve with a large enough effect in the signal ratio in the repeat runs, with a control signal flat; the % refers to the signal ratio)
Outline: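 Stable D2 receptor HEK293 line, 24 h after seeding. Compound preincubated 10 min, then quinpirole (12 nM) with forskolin analogue NKH477 (200 nM), 30 min, room temperature. Detection by time-resolved FRET of cAMP.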

[19] = target: Beta-2 adrenergic receptor (Homo sapiens) (UniProt P07550); experiment: Adrenergic beta2 receptor (ADRB2) small molecule agonists, cell-based qHTS assay (AID 1963593);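 note: CHO cells stably overexpressing human ADRB2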
Outline: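 CHO cells stably over-expressing ADRB2 were plated overnight at 37C, then dosed with compounds plus a stimulation mix containing 100uM IBMX and 25uM Ro-20-1724 for 0.5hr at room temperature. cAMP was measured by HTRF competition, 1hr.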

Row | Structure (SMILES) | Potency [1] | Potency [2] | Potency [3] | Potency [4] | Potency [5] | Potency [6] | Potency [7] | Potency [8] | Potency [9] | Potency [10] | Potency [11] | Potency [12] | Potency [13] | Potency [14] | Potency [15] | Potency [16] | Potency [17] | Potency [18] | Potency [19]
1 | CCO[Si](CCCN=C=O)(OCC)OCC | inactive | inactive | inactive | inactive | inactive | inactive | inactive | inactive | inactive | inactive | inactive | inactive | inactive | inactive | inactive | inactive | inactive | inactive | –
2 | CC1CC(O)CC(C)(C)C1 (stereo not drawn) | inactive | inactive | inactive | inactive | inactive | inactive | inactive | – | inactive | inactive | inactive | inactive | inactive | inactive | inactive | inactive | inactive | inactive | inactive
3 | OCC(CO)N[C@H]1C[C@](O)(CO)[C@@H](O)[C@H](O)[C@H]1O | inactive | inactive | inactive | inactive | inactive | inactive | inactive | inactive | inactive | inactive | inactive | inactive | inactive | inactive | inactive | inactive | inactive | inactive | inactive
4 | COc1cc(Cl)ccc1Cl | inactive | inactive | inactive | inactive | inactive | inactive | inactive | inactive | inactive | inactive | inactive | inactive | inactive | inactive | inactive | inactive | inactive | inactive | –
5 | CCCCCCCCCCCCI | inactive | inactive | inactive | inactive | inactive | inactive | inactive | inactive | inactive | inactive | inactive | inactive | inactive | inactive | inactive | – | 54.7 µM (active) | inactive | inactive
6 | O=C1OC(CN2CCOCC2)CN1/N=C/c1ccc([N+](=O)[O-])o1 (stereo not drawn) | inactive | inactive | inactive | inactive | inactive | inactive | inactive | inactive | inactive | inactive | inactive | inactive | – | inactive | inactive | inactive | inactive | inactive | inactive
7 | NC(=O)NNC(N)=O | inactive | inactive | inactive | inactive | inactive | inactive | inactive | inactive | – | inactive | inactive | inactive | inactive | inactive | inactive | inactive | inactive | inactive | –
8 | CC/C=C\C#N | inactive | inactive | inactive | inactive | inactive | inactive | inactive | inactive | inactive | inactive | – | inactive | inactive | inactive | – | inactive | inactive | inactive | inactive

Source: PubChem BioAssay (Tox21)
